14 compounds from PubChem BioAssay (NCI) can be followed below.

Where “and” joins values, the source holds several entries; their conditions need not be identical. Equal entries are not always repeated. About 83,000 compounds went through this panel and 20% of them were active in at least one assay; those are over-represented in the sample as a whole.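 The endpoint reported here, percent growth, reads 100 for growth as untreated, 0 for no net growth and -100 for all cells dead.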 Calls of active or inactive are those of the source. How the source made its calls: active means growth percent below 10; inactive means the rest.

Some test systems named below: HCT-15 colon; HT29 colon; SNB-75 CNS; SNB-19 CNS; U251 CNS; SK-MEL-5 melanoma; UACC-62 melanoma; LOX IMVI melanoma; SK-MEL-28 melanoma; PC-3 prostate.
What all share (assay): NCI-60 one-dose screen, 48 h (100 = growth as untreated, 0 = no growth, -100 = all killed)
Details in all cases: 10 µM unless noted

In the case of `CCC(=O)Oc1ccc(OCc2ccccc2)cc1`, the growth in the assay with HCT-15 colon was 103% (inactive) and 97% (inactive); in the assay on HT29 colon, 98.7% (inactive) and 91.2% (inactive); with SNB-75 CNS, 98.2% (inactive) and 105% (inactive); in the assay with SNB-19 CNS, 97.7% (inactive) and 96.5% (inactive); with U251 CNS, 87.7% (inactive) and 80.8% (inactive); in the assay with SK-MEL-5 melanoma, 84.1% (inactive) and 73.6% (inactive). In addition, the growth was 81.8% (inactive) and 79.9% (inactive) in the assay with UACC-62 melanoma; 88.8% (inactive) and 84.7% (inactive) with LOX IMVI melanoma; 122% (inactive) and 111% (inactive) in the assay with SK-MEL-28 melanoma.
In the case of `Cc1ccc([N+](=O)[O-])cc1Br`, the growth in the assay on HCT-15 colon is 101% (inactive); in the assay with HT29 colon, 70.7% (inactive); with SNB-75 CNS, 104% (inactive); with SNB-19 CNS it was 97.9% (inactive); with U251 CNS, 96.4% (inactive); in the assay with SK-MEL-5 melanoma it was 99.8% (inactive). Moreover, the growth in the assay with UACC-62 melanoma was 95.8% (inactive); in the assay with LOX IMVI melanoma, 105% (inactive); with SK-MEL-28 melanoma, 104% (inactive).
`CCC(C)NC(=O)c1ccccc1C` (configuration not stated): the growth is 96.3% (inactive) with HCT-15 colon; 97.4% (inactive) in the assay with HT29 colon; 76.8% (inactive) in the assay on SNB-75 CNS; 97.9% (inactive) in the assay with SNB-19 CNS; 102% (inactive) in the assay on U251 CNS; 91% (inactive) with SK-MEL-5 melanoma. For the same compound, the growth with UACC-62 melanoma was 100% (inactive); in the assay with LOX IMVI melanoma, 95.7% (inactive); in the assay on SK-MEL-28 melanoma, 94.3% (inactive).
On to `COc1ccc2oc3c(ccc[n+]3C)c(=O)c2c1`, for which the growth with HCT-15 colon is 100% (inactive); with HT29 colon it was 96.6% (inactive); with SNB-75 CNS, 100% (inactive); with SNB-19 CNS, 97.9% (inactive); in the assay on U251 CNS, 93.6% (inactive); in the assay on SK-MEL-5 melanoma, 99.4% (inactive). Also, the growth in the assay on UACC-62 melanoma is 92.6% (inactive); in the assay with LOX IMVI melanoma it was 99.9% (inactive); in the assay with SK-MEL-28 melanoma, 103% (inactive).
For `Nc1ccccc1SC1CC(=O)N(c2ccc(I)cc2)C1=O` (configuration not stated), the growth is 88.5% (inactive) with HCT-15 colon; 93.3% (inactive) with HT29 colon; 79.8% (inactive) in the assay with SNB-75 CNS; 96% (inactive) in the assay with SNB-19 CNS; 88.4% (inactive) in the assay on U251 CNS; 87.9% (inactive) with SK-MEL-5 melanoma. The values for the growth with UACC-62 melanoma, in the assay on LOX IMVI melanoma and in the assay with SK-MEL-28 melanoma were 82.7% (inactive), 76.4% (inactive) and 90.8% (inactive), respectively.
On to `CCOC(=O)c1ccncc1`, for which the growth with HCT-15 colon was 108% (inactive); with HT29 colon it was 104% (inactive); in the assay on SNB-75 CNS it was 108% (inactive); with SNB-19 CNS it was 111% (inactive); with U251 CNS, 104% (inactive); with SK-MEL-5 melanoma, 95.8% (inactive). Besides, the growth with UACC-62 melanoma is 101% (inactive); in the assay with LOX IMVI melanoma, 99% (inactive); in the assay on SK-MEL-28 melanoma, 110% (inactive).
On to `Clc1ccc(/C=C/c2ccc3ccccc3n2)cc1`, for which the growth in the assay on HCT-15 colon was 26.6% (inactive) and 96.4% (inactive) and 81.7% (inactive); with HT29 colon, 2.32% (active) and 79.3% (inactive) and 71.1% (inactive); in the assay on SNB-75 CNS, -21.1% (active) and 98.7% (inactive) and 88.1% (inactive); with SNB-19 CNS, 42.2% (inactive) and 96.2% (inactive) and 98.8% (inactive); with U251 CNS it was 16.3% (inactive) and 95.6% (inactive) and 87.1% (inactive); in the assay with SK-MEL-5 melanoma, 24.4% (inactive) and 88.9% (inactive) and 81.9% (inactive). Also, the growth is 43.1% (inactive) and 78.5% (inactive) and 75.8% (inactive) with UACC-62 melanoma; 18.3% (inactive) and 83% (inactive) and 82.5% (inactive) with LOX IMVI melanoma; 57.5% (inactive) and 166% (inactive) and 101% (inactive) in the assay with SK-MEL-28 melanoma.
In the case of `CS(=O)(=O)OCC1NC(=O)C(COS(C)(=O)=O)NC1=O` (configuration not stated), the growth with HCT-15 colon is 91.8% (inactive) and 88.4% (inactive); in the assay on HT29 colon, 85.6% (inactive) and 81.3% (inactive); with SNB-75 CNS, 56.5% (inactive) and 100% (inactive); in the assay with SNB-19 CNS it was 105% (inactive) and 110% (inactive); in the assay on U251 CNS, 95.9% (inactive) and 93.9% (inactive); in the assay on SK-MEL-5 melanoma, 96.5% (inactive) and 103% (inactive). For the same compound, the growth is 101% (inactive) and 102% (inactive) in the assay with UACC-62 melanoma; 94.1% (inactive) and 90.5% (inactive) in the assay with LOX IMVI melanoma; 115% (inactive) and 112% (inactive) in the assay on SK-MEL-28 melanoma.
For the compound `COc1ccc(CCNC(=S)NN)cc1OC`, the growth is 104% (inactive) with HT29 colon; 106% (inactive) in the assay with SNB-75 CNS; 127% (inactive) with SNB-19 CNS; 105% (inactive) in the assay on U251 CNS; 101% (inactive) in the assay on PC-3 prostate; 103% (inactive) in the assay with SK-MEL-5 melanoma. Besides, the growth with UACC-62 melanoma was 115% (inactive); in the assay with LOX IMVI melanoma it was 103% (inactive); in the assay on SK-MEL-28 melanoma, 114% (inactive).
As to `C(#CCN1CCOCC1)CCCN1CCOCC1`, the growth is 106% (inactive) and 105% (inactive) in the assay on HT29 colon; 83.7% (inactive) and 104% (inactive) with SNB-75 CNS; 107% (inactive) and 108% (inactive) in the assay on SNB-19 CNS; 102% (inactive) and 98.7% (inactive) with U251 CNS; 101% (inactive) and 104% (inactive) in the assay on SK-MEL-5 melanoma; 102% (inactive) and 99.6% (inactive) in the assay with LOX IMVI melanoma. In the assay with SK-MEL-28 melanoma, the growth was 107% (inactive) and 110% (inactive).
For the compound `CN(C=O)c1ccccc1`, the growth in the assay on HT29 colon is 99.9% (inactive); in the assay on SNB-75 CNS, 80.6% (inactive); with SNB-19 CNS, 102% (inactive); in the assay on U251 CNS it was 93.5% (inactive); in the assay with PC-3 prostate it was 88.4% (inactive); in the assay with SK-MEL-5 melanoma it was 94.5% (inactive). The values for the growth in the assay on UACC-62 melanoma and in the assay on LOX IMVI melanoma were 88.7% (inactive) and 89.5% (inactive), respectively.
As to `CC(C)(C)OC(=O)CC1(O)CCCCC1`, the growth with HT29 colon is 111% (inactive); in the assay on SNB-75 CNS, 90.8% (inactive); in the assay with SNB-19 CNS, 106% (inactive); with U251 CNS, 104% (inactive); in the assay on PC-3 prostate, 96.8% (inactive); with SK-MEL-5 melanoma, 95.7% (inactive). Further, the growth is 102% (inactive) with LOX IMVI melanoma and 105% (inactive) with SK-MEL-28 melanoma.
For the compound `CCCC(=O)Oc1ccc2ccccc2c1`, the growth with HT29 colon is 103% (inactive); in the assay on SNB-75 CNS, 105% (inactive); in the assay on SNB-19 CNS, 101% (inactive); in the assay on U251 CNS, 95.5% (inactive); in the assay on PC-3 prostate, 73.1% (inactive); in the assay with SK-MEL-5 melanoma, 97.3% (inactive). For the same compound, the growth with UACC-62 melanoma is 100% (inactive); in the assay with LOX IMVI melanoma, 101% (inactive); in the assay on SK-MEL-28 melanoma it was 114% (inactive).
As for `Cc1onc(-c2c(F)cccc2Cl)c1-c1ncc(-c2ccc(Cl)cc2)o1`, the growth in the assay on HT29 colon is 23.3% (inactive) and 21.8% (inactive); in the assay on SNB-75 CNS it was 84% (inactive) and 62% (inactive); in the assay on SNB-19 CNS it was 80.7% (inactive) and 40% (inactive); in the assay with U251 CNS, 41.1% (inactive); in the assay on PC-3 prostate, 31% (inactive) and 34.5% (inactive); in the assay with SK-MEL-5 melanoma, 25.4% (inactive) and 6.61% (active). In addition, the growth in the assay on UACC-62 melanoma was 29.7% (inactive) and 32.2% (inactive); in the assay with LOX IMVI melanoma, 12.5% (inactive); with SK-MEL-28 melanoma it was 68.8% (inactive) and 50.2% (inactive).
